RecA splice inh: inhibitors of M. tuberculosis RecA intein splicing; P9WHJ3; cell-free RecA intein splicing, fluorescence; inhibition, % (concentration not given with the values); hit rate 0.75% among 290,000; AID 2221; in the data active = inhibition above about 30%;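 note: 0% = vehicle wells and 100% = reference inhibitor control wells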
CCHF vOTU inh: CCHFV vOTU protease inhibition. Pep-AMC fluorescence. inhibition, % at 11.5 µM. hit rate 0.55% among 370,000. AID 651958; note: 0% = vehicle wells with enzyme and 100% = no enzyme wells
VHR inh abs: DUSP3 (human) phosphatase inhibition; inhibition, % at 13.3 µM; P51452; AID 1654; recombinant VHR phosphatase, pNPP absorbance; hit rate 0.52% among 290,000; in the data active = inhibition above about 50%
Target sequence (P51452 whole entry, looked up): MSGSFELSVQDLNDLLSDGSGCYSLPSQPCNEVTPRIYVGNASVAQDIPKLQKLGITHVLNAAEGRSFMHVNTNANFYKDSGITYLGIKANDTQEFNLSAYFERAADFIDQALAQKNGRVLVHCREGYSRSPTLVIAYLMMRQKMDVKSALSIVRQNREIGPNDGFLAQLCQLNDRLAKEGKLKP
GDH-TPI counter: GDH-TPI coupled enzyme inhibition counter-screen; GDH-TPI coupled enzyme counterscreen, NADH absorbance; inhibition, % at 4.8 µM; hit rate 1.2% among 360,000;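 note: 0% = DMSO wells and 100% = wells lacking the enzyme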
FBA Mtb inh: inhibits M. tuberculosis FBA enzyme; inhibition, % at 1 µM; purified M. tuberculosis FBA, fluorescence read-out; hit rate 2.3% among 360,000; AID 588726; in the data active = inhibition above about 27%;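 note: 0% = vehicle and 100% = reference inhibitor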
Target sequence (P9WQA3 whole entry, looked up): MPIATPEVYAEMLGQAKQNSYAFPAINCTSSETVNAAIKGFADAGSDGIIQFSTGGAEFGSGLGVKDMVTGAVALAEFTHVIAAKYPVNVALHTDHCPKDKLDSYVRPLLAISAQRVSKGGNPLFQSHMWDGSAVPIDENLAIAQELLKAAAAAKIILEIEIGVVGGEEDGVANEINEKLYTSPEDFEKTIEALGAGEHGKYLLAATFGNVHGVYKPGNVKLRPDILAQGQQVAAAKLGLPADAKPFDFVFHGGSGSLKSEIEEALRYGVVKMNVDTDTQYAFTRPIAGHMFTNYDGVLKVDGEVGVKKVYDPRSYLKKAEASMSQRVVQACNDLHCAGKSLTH
3CLpro inhibitor: SARS-CoV 3CLpro protease inhibition; P0C6X7; recombinant SARS-CoV 3CLpro, quenched FRET peptide cleavage; inhibition, % at 6 µM; hit rate 0.14% among 290,000; AID 1706; in the data active = inhibition above about 12%
Starred values were filed as active, the others as inactive. This is a sample that favours compounds with a hit; in the whole collection about 4.7% have one here. Cut-off read from the data, not from the text of the source, unless noted: active = inhibition above about 30%; inactive = the rest.

O=C(N/N=C/C=C/c1ccc2c(c1)OCO2)C(O)c1ccccc1 (stereo unspecified) was read as RecA splice inh -4, CCHF vOTU inh 1, VHR inh abs -9, GDH-TPI counter 56*, FBA Mtb inh 2 and 3CLpro inhibitor -4.
O=C(Oc1ccc2c3c(c(=O)oc2c1)CCC3)c1ccco1 was read as CCHF vOTU inh -307, VHR inh abs 0, GDH-TPI counter 7, FBA Mtb inh active and 3CLpro inhibitor 0.
For Cc1ccc(N(C)S(=O)(=O)c2c(C)noc2/C=C/N(C)C)cc1 the results were RecA splice inh -2, CCHF vOTU inh 13, VHR inh abs 4, GDH-TPI counter 34*, FBA Mtb inh 4 and 3CLpro inhibitor -1.
COc1ccc(C)cc1S(=O)(=O)NCCN1CCOCC1 was read as RecA splice inh -1, CCHF vOTU inh 7, VHR inh abs 31, GDH-TPI counter 5, FBA Mtb inh 6 and 3CLpro inhibitor -5.
For NS(=O)(=O)c1ccc(CNS(=O)(=O)c2cccc3nonc23)cc1 the results were RecA splice inh -2, CCHF vOTU inh 0, VHR inh abs 29, GDH-TPI counter 4, FBA Mtb inh 1 and 3CLpro inhibitor 0.
For COc1ccccc1N1C(=O)S/C(=C\c2ccc(C)s2)C1=O the results were RecA splice inh -1, CCHF vOTU inh -5, VHR inh abs -4, GDH-TPI counter 34*, FBA Mtb inh 2 and 3CLpro inhibitor 0.
For COc1ccc(N(CC(=O)NC2CCCC2)C(=O)CCC(=O)Nc2nc(C)cs2)cc1OC the results were CCHF vOTU inh 17, VHR inh abs 53*, GDH-TPI counter -1, FBA Mtb inh 3 and 3CLpro inhibitor -1.
COC(=O)N/N=C/c1ccc(-c2cc(Cl)cc(Cl)c2)o1 was read as RecA splice inh 1, CCHF vOTU inh 14, VHR inh abs -4, GDH-TPI counter 46*, FBA Mtb inh -5 and 3CLpro inhibitor 1.
`COc1ccc(OC)c(-c2cc(C(=O)N3CCCc4ccccc43)no2)c1` gave RecA splice inh 0, CCHF vOTU inh 4, VHR inh abs 19, GDH-TPI counter 34*, FBA Mtb inh 2 and 3CLpro inhibitor 0.
C=CCOC(=O)c1[nH]c2c(c1C)C(=O)CC(c1ccco1)C2 (stereo unspecified) was read as RecA splice inh 4, VHR inh abs 7 and 3CLpro inhibitor -3.
COC(=O)c1ccccc1-c1ccc(/C=N/NC(=O)c2cc3ccccc3o2)o1 was read as RecA splice inh -5, CCHF vOTU inh -8, VHR inh abs -4, GDH-TPI counter 52*, FBA Mtb inh 5 and 3CLpro inhibitor -5.
For COCCNc1nc(-c2cc(F)ccc2C)c2sc(-c3ccccc3)cc2n1 the results were CCHF vOTU inh 6, GDH-TPI counter 10 and FBA Mtb inh 8.
`COc1cc(/C=N/Nc2nc3ccccc3[nH]2)ccc1O` gave RecA splice inh 3, CCHF vOTU inh 8, VHR inh abs 13, GDH-TPI counter 50*, FBA Mtb inh 3 and 3CLpro inhibitor 1.
`CNc1cncc(-c2cccc(NS(C)(=O)=O)c2)n1` gave CCHF vOTU inh -214, GDH-TPI counter 19 and FBA Mtb inh 168*.
For COc1cccc(C(=O)CN(C(=O)c2ccc(Cl)cc2Cl)N2C(=O)c3ccccc3C2=O)c1 the results were RecA splice inh -7, CCHF vOTU inh 14, VHR inh abs 5, GDH-TPI counter 1, FBA Mtb inh 1 and 3CLpro inhibitor 3.
COC(=O)C1=C(C)N(Cc2ccccc2C(F)(F)F)C(=NCc2ccc(OC)cc2)NC1c1ccc(C(F)(F)F)cc1 (stereo unspecified) was read as CCHF vOTU inh 14.
Screening CCC1(C)Cc2nc(Cl)c(C#N)cc2CO1 (stereo unspecified) returned RecA splice inh 0, CCHF vOTU inh -20, VHR inh abs -12, GDH-TPI counter 1, FBA Mtb inh 3 and 3CLpro inhibitor 2.
For Cc1ccc(CNc2nc(N)c([N+](=O)[O-])c(NCc3ccccc3)n2)cc1 the results were RecA splice inh -6, CCHF vOTU inh -12, VHR inh abs -7, GDH-TPI counter 1, FBA Mtb inh 0 and 3CLpro inhibitor 0.
Screening CCOc1ccc2c(C)c(C(=O)O)oc2c1OCC returned RecA splice inh -1, CCHF vOTU inh -39, VHR inh abs 17, GDH-TPI counter 4, FBA Mtb inh 156* and 3CLpro inhibitor 2.
For CCC(NC(=O)c1ccc([N+](=O)[O-])cc1[N+](=O)[O-])c1ccccc1 (stereo unspecified) the results were RecA splice inh 12, CCHF vOTU inh 11, VHR inh abs -31, GDH-TPI counter 3, FBA Mtb inh 2 and 3CLpro inhibitor 1.
For O=C(O)c1cc(N/N=C/c2ccc(N3CCOCC3)cc2)ccc1Cl the results were RecA splice inh -5, CCHF vOTU inh 2, VHR inh abs -16, GDH-TPI counter 69*, FBA Mtb inh 2 and 3CLpro inhibitor 0.
`COc1ccc(-n2ccc(=O)c(C(=O)Nc3ccc(S(=O)(=O)Nc4nccs4)cc3)n2)cc1` gave RecA splice inh 1, CCHF vOTU inh 28, VHR inh abs 58*, GDH-TPI counter 40*, FBA Mtb inh 2 and 3CLpro inhibitor -6.
For COc1cc(/C=N/NC(N)=S)ccc1OCC(=O)Nc1ccc(C)cc1 the results were RecA splice inh 1, CCHF vOTU inh -5, VHR inh abs -14, GDH-TPI counter 40*, FBA Mtb inh 2 and 3CLpro inhibitor 1.
Screening Fc1ccc(-c2nc3nc4ccccc4nc3n2Cc2ccco2)cc1 returned RecA splice inh 0, CCHF vOTU inh 3, VHR inh abs 41, GDH-TPI counter 40*, FBA Mtb inh -3 and 3CLpro inhibitor -8.
Cc1cc(/C=C(\C#N)C(=O)NCc2ccco2)c(C)n1-c1cccnc1 was read as RecA splice inh -9, CCHF vOTU inh 5, VHR inh abs 21, GDH-TPI counter 31*, FBA Mtb inh -1 and 3CLpro inhibitor 0.
For O=C(Nc1cccc(F)c1)c1c(O)c2ccccc2[nH]c1=O the results were RecA splice inh -2, CCHF vOTU inh -8, VHR inh abs 50*, GDH-TPI counter 32*, FBA Mtb inh 1 and 3CLpro inhibitor -3.
`CCc1cc(=S)n2c([nH]c3ccccc32)c1C#N` gave RecA splice inh -17, VHR inh abs 4, GDH-TPI counter -1, FBA Mtb inh 9 and 3CLpro inhibitor 1.
Screening O=c1c2cc(NC(=S)N3CCC(N4CCCCC4)CC3)ccc2nc2n1CCCCC2 returned RecA splice inh -2, CCHF vOTU inh -11, VHR inh abs 37, GDH-TPI counter -2, FBA Mtb inh 10 and 3CLpro inhibitor -4.
For CCOC(=O)c1cn2nc(Oc3ccc(NC(C)=O)cc3)ccc2n1 the results were RecA splice inh -1, CCHF vOTU inh 9, VHR inh abs 9, GDH-TPI counter -8, FBA Mtb inh -5 and 3CLpro inhibitor -6.
